Assay outcomes: PubChem BioAssay, National Center for Advancing Translational Sciences (NCATS)
TrxR1 inh – qHTS Assay for Inhibitors of Mammalian Selenoprotein Thioredoxin Reductase 1 (TrxR1): qHTS; recombinant rTrxR1, NADPH fluorescence consumption, selenite substrate; Thioredoxin reductase 1, cytoplasmic (Rattus norvegicus), O89049; Potency, µM (series often up to 114 µM), for the others: at the top dose activity change, negative = inhibition, most hits filed as inhibitors; 390,000 tested, 1% active; further: potency means the concentration at half of the fitted maximal effect; nearly all actives have a fitted effect of over 65% in size
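Rat TrxR1 (90 nM in the dispensed reagent) was pre-reduced with 400 uM NADPH for 5 min at room temperature, then incubated with compound for 15 min. After 400 uM selenite was added, NADPH fluorescence (Ex 340/Em 450 nm) was followed for 8 min.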
GALK inh – qHTS Assay for Inhibitors of Human Galactokinase (GALK) | 270,000 tested, 0.007% active | Purified GALK, Kinase-Glo residual ATP luminescence | AID 1868, 2009 | Potency, µM (highest dose often 57.5 µM), for the others: top-dose activity change, negative = inhibition, usual class: inhibitors | P51570; further: potency means the concentration at half of the fitted maximal effect
Target sequence (P51570 whole entry, looked up): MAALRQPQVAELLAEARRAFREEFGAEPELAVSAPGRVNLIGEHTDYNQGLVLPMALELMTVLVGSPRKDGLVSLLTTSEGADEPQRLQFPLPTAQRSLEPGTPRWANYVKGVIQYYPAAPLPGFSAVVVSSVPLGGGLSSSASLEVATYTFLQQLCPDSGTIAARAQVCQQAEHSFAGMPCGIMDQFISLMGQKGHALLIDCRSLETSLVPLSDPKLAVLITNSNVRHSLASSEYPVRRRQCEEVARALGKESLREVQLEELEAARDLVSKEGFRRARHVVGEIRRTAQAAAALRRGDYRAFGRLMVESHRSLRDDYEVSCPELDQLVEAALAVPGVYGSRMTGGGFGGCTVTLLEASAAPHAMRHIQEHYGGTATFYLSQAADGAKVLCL
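Human GALK (5 nM) with 35 uM ATP and 100 uM galactose in 20 mM HEPES pH 8.0, 5 mM MgCl2, 60 mM NaCl, 1 mM DTT, 0.01% BSA. After 1 h at room temperature, leftover ATP was read by Kinase-Glo Plus luminescence.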
FBPA coupling cs – qHTS Assay for Inhibitors of Fructose-1,6-bisphosphate Aldolase from Giardia Lamblia: Coupling assay counterscreen; coupling enzyme system counterscreen, AmpLite Red fluorescence; activity change, negative = inhibition, % at 58.2 µM, hits read low; 290,000 tested, 0.67% active; AID 2472, 2010; in the data active means activity change below about -30%
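Final compound at 57.5 uM, incubated 10 min at RT with coupling enzyme reagent (glyceraldehyde-3-phosphate), then 20 min with substrate and AmpLite Red detection. Fluorescence read at 525/598 nm; tests interference with the coupling assay, not aldolase inhibition.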
TrxR1 substrate – qHTS Assay for Substrates of Mammalian Selenoprotein Thioredoxin Reductase 1 (TrxR1): qHTS | 390,000 tested, 0.01% active | purified TrxR1 substrate turnover, NADPH consumption readout | Thioredoxin reductase 1, cytoplasmic (Rattus norvegicus), O89049 | Potency, µM (top dose mostly 114 µM), without a hit: at the highest dose activity change, negative = substrate turnover | AID 588456, 2011; further: potency means the concentration at half of the fitted maximal effect; nearly all actives have a fitted effect of over 50% in size
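Rat TrxR1, dispensed at 90 nM, was prereduced with 400 uM NADPH (final) for 5 min at ~22 deg C, then incubated with compound 15 min before 400 uM selenite. A first-read NADPH fluorescence drop versus no-compound background flagged substrates.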
USP1 inh – Inhibitors of USP1/UAF1: Primary Screen; Ubiquitin carboxyl-terminal hydrolase 1 (Homo sapiens), O94782; recombinant USP1/UAF1, Ub-Rhodamine cleavage fluorescence; Potency, µM (highest dose often 57.1 µM), without a hit: at the highest dose activity change, negative = inhibition, usual class: inhibitors; 390,000 tested, 0.23% active; further: potency means the concentration at half of the fitted maximal effect; nearly all actives have a fitted effect of over 60% in size
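USP1/UAF1 complex (1 nM) preincubated 15 min at room temperature with compound, then Ub-Rho substrate (150 nM final) added. Kinetic fluorescence at 480/540 nm over 6 reads at 60 s intervals; 50 mM HEPES pH 7.8, 0.5 mM EDTA, 0.1 mg/ml BSA, 1 mM TCEP, 0.01% Tween-20.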
* = called active by the depositor; ? = inconclusive; . = not tested or not shown; ! = a repeat was not active; [ ] = another dose, or the depositor's remark. The list is not random: actives were taken first. Their share in the collection is about 1.5%. Unless noted, the call rests on the fitted dose curve; in most records, active means well fitted curve in the direction sought with a large enough effect; inconclusive means small, poorly fitted or top-dose-only effect, or another doubt; inactive means no such curve, though single readings can be large; an effect the other way counts as inactive or inconclusive. On the % scale 0 is the no-effect control and ±100 the full control effect.

SMILES	TrxR1 inh	GALK inh	FBPA coupling cs	TrxR1 substrate	USP1 inh
CCn1c(SCC(=O)Nc2sc3c(c2C#N)CCC(C(C)(C)C)C3)nnc1-c1ccco1 (stereo not given)	-8%	1%	7	-1%	-23%
Cc1ccc(N2NC(=O)/C(=C\c3cc4c(cc3[N+](=O)[O-])OCO4)C2=O)cc1C	18µM*	.	2	6%	-26%
CCCCCCCNC(=O)C1(CC2CC(c3ccccc3)=NO2)CCNCC1 (stereo not given)	?	.	.	5%	3%
O=C1Cc2ccccc2C1=C1C=c2ccccc2=C1	?	.	.	-4%	.
COc1ccc(CCNC(=O)CS(=O)Cc2nc(-c3ccccc3F)oc2C)cc1OC (stereo not given)	50µM*	-2%	2	24%	-18%
CCOc1cc2c(C#N)c(N3CCOCC3)nc(N)c2c(N)n1	-20%	0%	-48*	151%	2%
Cc1nc2ccccc2nc1/C=C/c1ccc(N(C)C)cc1	?	.	.	-12%	.
Nc1nc(-c2ccco2)cs1	-6%	2%	-17	5%	-20%
CCCN1CNc2c(c(=O)[nH]c(=S)n2CCc2c(Cl)cccc2Cl)C1	-10%	.	.	-1%	.
COc1cccc2cc(C(=O)C3=C(O)C(=O)N(c4cc(C)on4)C3c3cccs3)oc12 (stereo not given)	50µM*	-12%	6	-17%	-20%
CCN(CC)c1ccc(NC(=O)CCS(=O)(=O)c2cccc3nsnc23)c(C)c1	79µM*!	1%	0	-4%	?
CCN(CC)c1ccc(/C=C(\C#N)C(N)=O)cc1	-16%	-3%	0	-18%	-4%
CCOc1[nH]c(/N=C/c2ccc(OC)cc2)c(C#N)c1C#N	?	.	.	-1%	.
COc1cc(-c2noc(C)c2C#Cc2ccc(N)cc2)cc(OC)c1OC	2%	.	-1	0%	-23%
CS(=O)(=O)N1CCN(c2ccc(NC(=O)C(c3ccccc3)c3ccccc3)cc2)CC1	19%	1%	0	2%	-10%
COC(=O)c1ccc(O)cc1	3%[57.1 µM]	-1%	1	11%[57.1 µM]	-12%
O=C(Nc1ccccc1C(=O)N/N=C/c1ccc(F)cc1)c1ccccc1Br	7%	2%	-33*	2%	-20%
COc1ccccc1NC(=S)NN=C(C)c1ccccn1	11µM*	.	.	-6%	-1%
CN=CC1=C(O)c2ccccc2C1=O	1%[57.1 µM]	-3%	0	-7%	-11%
Cc1ccc(-c2nc(S(=O)(=O)c3ccc(C)cc3)c(N(C)C)o2)cc1	25µM*	-1%	-1	7%	-18%
O=C(C[n+]1cccc(Br)c1)c1ccc(F)cc1	-1%	.	.	5%	.
CC(=O)/C=C1\C(=O)N(C)c2ccccc21	30µM*	.	.	20%[57.1 µM]	.
CC1CC(C)(C)Nc2ccc(N=O)cc21 (stereo not given)	0.89µM*	6%	0	-4%[57.1 µM]	-21%
Cc1ccc(C(=O)c2c3ccc([N+](=O)[O-])cc3[n+]([O-])n2CCCN)cc1	56µM*	.	.	2%	?
O=C(O)c1cccc(NC2=C(Cl)C(=O)c3ccccc3C2=O)c1	?	-2%	-19	-16%	?
SMILES	TrxR1 inh	GALK inh	FBPA coupling cs	TrxR1 substrate	USP1 inh
O=C(/C=C/c1ccco1)Nc1ccc(N2CCCC2)cc1	32µM*	0%	1	-3%	-10%
O=C(O)c1cccc(Cn2c(Cl)c(/C=N/NC(=O)c3ccccc3Cl)sc2=O)c1	-18%	2%	11	-8%	-20%
CCOC(=O)CNc1nnc(SCC(=O)OCC)[nH]c1=O	10µM*	-2%	-6	6%	-20%
Cn1cccc1CC(=O)N/N=C/C=C/c1ccco1	50µM*	3%	-10	-4%	-9%
Cc1cnc(NC(=O)/C=C/c2ccc(Br)o2)s1	-9%	-2%	0	8%	-24%
O=C(c1ccc(Nc2nccc(-c3cc4ccccc4s3)n2)cc1)N1CCC(N2CCCC2)CC1	.	.	1	.	.
O=C1C(Cl)=C(NCCc2ccccc2)C(=O)c2ccccc21	?	.	.	-34%[57.1 µM]	?
Cc1ccc(C(=O)CCNc2ccc(F)c(Cl)c2)o1	56µM*	12%	3	-3%	-19%
COCCNC(=O)CSc1nc2cc(OC)c(OC)cc2c(=O)n1Cc1ccc(OC)cc1	4%	0%	0	-3%	-11%
CC(=Nc1ccccc1N)c1c(C)cc(=O)n(O)c1O	.	.	-30*!	.	.
CC(C)(C)c1cc[n+](/C(C(=S)NC2CC2)=C(/[O-])c2ccc(Cl)s2)cc1	-9%	1%	-44*	-7%	-10%
CCCCCCCC(=O)N/N=C/c1ccc([N+](=O)[O-])o1	?	-2%	-6	-2%	-21%
CCN1CCc2nc(N)sc2C1	10%[57.1 µM]	-2%	-4	7%[57.1 µM]	-19%
O=c1c(N2CCOCC2)nsnc1N1CCOCC1	15%[57.1 µM]	3%	-54*	1%[57.1 µM]	-22%
COc1cc2c(NC3CCN(C)CC3)nc(N3CCCN(C)CC3)nc2cc1OCC1CCNCC1	?	.	.	99%	.
CCC(=O)N(C)/C=C1\Sc2ccccc2C1=O	10%[57.1 µM]	-3%	.	4%[57.1 µM]	-13%
CC(=O)NC1=C(Nc2ccc(N(C)C)cc2)C(=O)c2ccccc2C1=O	-9%	15%	-29	-4%	?
CCCCCCCC1=Cc2ccccc2C(C(C(C)=O)C(=O)OC)N1C(=O)OC (stereo not given)	.	.	0	.	.
Cc1n[nH]c(=S)n(NC(=O)CC(=O)Nn2c(=S)[nH]nc(C)c2=O)c1=O	22%[57.1 µM]	11%	-43*	-17%[57.1 µM]	-10%
Nc1c(Cl)cc(C=O)cc1Cl	0%	.	.	-6%	.
C(=Nc1ccc(/C=C/c2ccnc3ccccc23)cc1)c1ccco1	29%[0.0914 µM]	.	.	3%	.
O=C(CCN1Cc2ccccc2C1)c1ccc2c(c1)OCCO2	0.32µM*	5%	0	-4%	-13%
COC(=O)c1ccc(CCc2cc(O)c(Br)cc2O)cc1	22µM*	.	.	0%	-23%
Cc1ccc2cc(C3CC(c4ccco4)=NN3S(C)(=O)=O)c(Cl)nc2c1 (stereo not given)	79µM*	-1%	0	-4%	-14%
CC(C)(C)CC(C)(C)N=C1Nc2cc(Cl)c(Cl)cc2N[C@]12C[C@H]1CCCC(=O)N3CC[C@@H](C2)[C@@H]13	20%	.	.	4%	.
O=C(Nc1ccccc1F)c1nc(S(=O)(=O)Cc2ccccc2F)ncc1Cl	1.6µM*	.	.	10%	-4%
